These results are taken from PubChem BioAssay.

SMILES strings stand for the structures. Where “and” joins values, the source holds several entries; their conditions need not be identical. Equal values may be shown once. Calls of active or inactive are those of the source.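 Rule for the calls: active = inhibition at or above 50% relative to wild type and mutant plate controls; inactive = inhibition below 50%.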

The test can be described thus: inhibitors of Chlamydomonas gravitaxis, primary screen, whole organism, Chlamydomonas reinhardtii, WT vs cilia-less mutant, absorbance, 96-well (AID 463189).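 Note: 0% = wild type cc124 cells in DMSO and 100% = ciliumless bld1 mutant cells.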 Conditions: OD600 absorbance, 2 days, at 10 µM, active compounds read high.
For the molecule `O=C(O)Cc1c[nH]c2ccc(O)cc12`, the inhibition (as a rule, the relative decrease from the control value, in per cent) was -4.32% (inactive). As for `COc1cccc(C(=O)NCCN2CCN(c3ccc(Cl)cc3)CC2)c1`, the figure is 0.497% (inactive); as for `NC(=O)CC[C@H](N)C(=O)O`, -13.2% (inactive); as for `C[C@]12C=CC(=O)C=C1CC[C@@H]1C2=CC[C@]2(C)[C@@H](C(=O)CN3CCN(c4cc(N5CCCC5)nc(N5CCCC5)n4)CC3)CC[C@@H]12`, 3% (inactive).

As to `Nc1ncnc2c1ncn2[C@@H]1O[C@H](COP(=O)(O)OP(=O)(O)OP(=O)(O)OP(=O)(O)OC[C@@H]2O[C@H](n3cnc4c(N)ncnc43)C(O)[C@@H]2O)[C@H](O)C1O` (some centres undefined), the inhibition was 15% (inactive). For the molecule `C[C@@H]1C(=O)NC2=Nc3cccc(Cl)c3CN21`, the inhibition is 1.72% (inactive). For the molecule `CN1CCN(c2nc3cc(C(F)(F)F)ccc3n3cccc23)CC1`, the inhibition was 10.9% (inactive). In the case of `CC(C)(C)NCC(O)c1ccc(O)c(CO)c1` (centres undefined), the inhibition is 2.6% (inactive) and 2.52% (inactive). Take `CCCCCCCCCCCCCCCCCCNC(=O)OCC(COP(=O)([O-])OCC[n+]1ccsc1)OC` (centres undefined): the inhibition was 7% (inactive).

As for `CNC(=O)[C@H]1O[C@@H](n2cnc3c(NCc4ccc(N)cc4)ncnc32)C(O)[C@H]1O` (some centres undefined), the inhibition is -1.61% (inactive). As for `CC1CN(S(=O)(=O)c2cccc3cnccc23)CCN1` (centres undefined), the figure is 5.73% (inactive); as for `CNCC[C@H](Oc1ccc(C(F)(F)F)cc1)c1ccccc1`, -14.3% (inactive); as for `O=c1[nH]c(=O)n([C@H]2C[C@H](O)[C@@H](CO)O2)cc1/C=C/Br`, 6.74% (inactive).

`NS(=O)(=O)c1cccc2c1c([N+](=O)[O-])cc1nc(O)c(O)nc12`: the inhibition was 0.793% (inactive).
